The source made the active and inactive calls. The calls were made as follows: active = hit-call score of the fitted dose curve at least 0.9, where 1 is the maximum; inactive = score below 0.9.

Read-out in assay [1]: Forkhead box O1 (FOXO1), FOXO1 (gene 2308)
Put plainly: LTEA_HepaRG_FOXO1: Life Technologies and Expression Analysis (LTEA) Assay for Forkhead box O1 (FOXO1) using HepaRG (AID 2283456). Particulars: mRNA level, 48 h; actives raise or lower the signal. Put shortly: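 Using one lot of HepaRG hepatic cells kept in 0.5% DMSO, the team applied test chemicals in duplicate, half-log dilutions from 100 uM, for 48 h. Expression, normalised to ACTB/GAPDH/POLR2A, was compared with vehicle in either direction.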

Read-out in assay [2]: growth arrest and DNA damage 45 (GADD45A), GADD45A (gene 1647)
Put plainly: LTEA_HepaRG_GADD45A: Life Technologies and Expression Analysis (LTEA) Assay for growth arrest and DNA damage 45 (GADD45A) using HepaRG (AID 2283458). Particulars: mRNA level, 48 h; actives raise or lower the signal. The method in brief:
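Transcript induction or loss, quantified by TaqMan qRT-PCR against three housekeeping genes, is the read-out. HepaRG cells received chemicals for 48 h across eight half-log concentrations from 100 uM in 0.5% DMSO; gain and loss fitted relative to DMSO.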

Read-out in assay [3]: Forkhead box O3 (FOXO3), FOXO3 (gene 2309)
The assay is described as follows: LTEA_HepaRG_FOXO3: Life Technologies and Expression Analysis (LTEA) Assay for Forkhead box O3 (FOXO3) using HepaRG (AID 2283459). The note with it: mRNA level, 48 h; actives raise or lower the signal. The method in brief:
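Gene-expression endpoint: FOXO3 transcript level by qRT-PCR in HepaRG cultures treated 48 h with chemicals up to 100 uM (half-log, 0.5% DMSO vehicle).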

Read-out in assay [4]: ABC Transporter (ABCB1), ABCB1 (gene 5243)
Put plainly: LTEA_HepaRG_ABCB1: Life Technologies and Expression Analysis (LTEA) Assay for ABC Transporter (ABCB1) using HepaRG (AID 2283460). Particulars: mRNA level, 48 h; actives raise or lower the signal. Put shortly:
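Human liver HepaRG line treated 48 h with up to 100 uM compound (eight half-log points, 0.5% DMSO); ABCB1 mRNA change fitted bidirectionally against DMSO controls.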

Read-out in assay [5]: growth arrest and DNA damage 45 (GADD45B), GADD45B (gene 4616)
The assay is described as follows: LTEA_HepaRG_GADD45B: Life Technologies and Expression Analysis (LTEA) Assay for growth arrest and DNA damage 45 (GADD45B) using HepaRG (AID 2283461). Particulars: mRNA level, 48 h; actives raise or lower the signal. The method in brief:
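HepaRG, ~100,000 cells/well, 48 h plating; serum-free induction medium; cpd 100 uM top, half-log x8, 0.5% DMSO, duplicate, 48 h; lysis in RLT, RNA isolation, qRT-PCR; norm ACTB/GAPDH/POLR2A; bidirectional fit vs DMSO.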

Read-out in assay [6]: ABC Transporter (ABCB11), ABCB11 (gene 8647)
The assay is described as follows: LTEA_HepaRG_ABCB11: Life Technologies and Expression Analysis (LTEA) Assay for ABC Transporter (ABCB11) using HepaRG (AID 2283463). The note with it: mRNA level, 48 h; actives raise or lower the signal. The method in brief:
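Using HepaRG cultures held in 0.5% DMSO, chemicals were tested at half-log dilutions from 100 uM for 48 h. Induction or suppression of ABCB11 mRNA, normalized to ACTB, GAPDH and POLR2A, was fitted bidirectionally against vehicle.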

Read-out in assay [7]: ABC Transporter (ABCC2), ABCC2 (gene 1244)
Put plainly: LTEA_HepaRG_ABCC2: Life Technologies and Expression Analysis (LTEA) Assay for ABC Transporter (ABCC2) using HepaRG (AID 2283464). The note with it: mRNA level, 48 h; actives raise or lower the signal. Put shortly: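 HepaRG, 48 h post-plating; serum-free induction medium; cpd 8-pt, 100 uM top, half-log, 0.5% DMSO, duplicate, 48 h. Readout: ABCC2 mRNA by qRT-PCR, norm. ACTB/GAPDH/POLR2A. Bidirectional fit vs DMSO baseline.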

Read-out in assay [8]: Broad substrate specificity ATP-binding cassette transporter ABCG2 (Homo sapiens) (UniProt Q9UNQ0)
Put plainly: LTEA_HepaRG_ABCG2: Life Technologies and Expression Analysis (LTEA) Assay for ABC Transporter (ABCG2) using HepaRG (AID 2283465). Particulars: mRNA level, 48 h; actives raise or lower the signal. The method in brief: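 Gene expression of ABCG2 in HepaRG liver cells is quantified by qRT-PCR following 48 h exposure across an eight-point series topping at 100 uM. Values come from bidirectional fitting relative to DMSO vehicle.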

Read-out in assay [9]: ABC Transporter (ABCC3), ABCC3 (gene 8714)
Put plainly: LTEA_HepaRG_ABCC3: Life Technologies and Expression Analysis (LTEA) Assay for ABC Transporter (ABCC3) using HepaRG (AID 2283462). The note with it: mRNA level, 48 h; actives raise or lower the signal. Put shortly: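 Human HepaRG, 48 h dosing, 8-pt half-log series from 100 uM, 0.5% DMSO vehicle, duplicates. ABCC3 mRNA by TaqMan qRT-PCR, housekeeping-normalized; bidirectional curve fit vs DMSO.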

Assay [10] in a line: CEETOX_H295R_TESTO: CeeTox H295R High-throughput Steroidogenesis Assay for Testosterone (TESTO) (AID 2283457).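 As to AC50: cells exposed to chemicals for 48 h before medium collection.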 The note with it: actives raise or lower the signal. The method in brief: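 H295R, passage ≤10, 48 h dosing; media extracted with MTBE → HPLC-MS/MS for testosterone; 7-pt standard curve sets LLOQ/ULOQ; bidirectional fit vs DMSO; MTT viability same wells.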

Sequence of Broad substrate specificity ATP-binding cassette transporter ABCG2 (Homo sapiens) (Q9UNQ0 whole entry, looked up): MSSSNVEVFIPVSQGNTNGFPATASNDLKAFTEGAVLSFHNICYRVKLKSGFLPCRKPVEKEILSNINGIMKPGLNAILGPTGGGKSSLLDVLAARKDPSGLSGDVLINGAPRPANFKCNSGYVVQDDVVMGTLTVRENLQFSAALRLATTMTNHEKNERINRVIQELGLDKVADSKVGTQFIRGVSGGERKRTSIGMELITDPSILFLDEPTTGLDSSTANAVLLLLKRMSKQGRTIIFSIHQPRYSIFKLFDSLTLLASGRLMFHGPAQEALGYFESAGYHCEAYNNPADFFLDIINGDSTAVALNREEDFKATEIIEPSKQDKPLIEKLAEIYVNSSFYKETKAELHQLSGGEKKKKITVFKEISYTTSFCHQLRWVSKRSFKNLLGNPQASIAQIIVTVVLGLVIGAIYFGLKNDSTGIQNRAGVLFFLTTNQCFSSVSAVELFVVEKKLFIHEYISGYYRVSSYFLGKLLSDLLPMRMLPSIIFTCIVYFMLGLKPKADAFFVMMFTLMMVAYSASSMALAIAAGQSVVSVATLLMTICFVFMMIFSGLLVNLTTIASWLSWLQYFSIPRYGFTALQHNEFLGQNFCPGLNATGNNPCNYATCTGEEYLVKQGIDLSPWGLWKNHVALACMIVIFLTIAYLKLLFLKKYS

Consider `O=c1[nH]sc2ccccc12`, for which the compound was called inactive in assay [1], in assay [2], in [3], in [4], in [5] and in assay [6]. The result in [7] and in assay [8] was inactive.

As to `c1ccc2n[nH]nc2c1`, the compound was called inactive in [1], in assay [2], in assay [3], in assay [4], in assay [5] and in assay [6]. In addition, the compound was classed as inactive in [7] and in [8].

As usually defined, the AC50 is the midpoint of the concentration-response curve, whichever way the signal moves. As to `CC[C@@H]1C[C@H](N(Cc2cc(C(F)(F)F)cc(C(F)(F)F)c2)C(C)=O)c2cc(C(F)(F)F)ccc2N1C(=O)OC(C)C`, the result in [1], in assay [2], in assay [3], in assay [5], in assay [9] and in assay [6] was inactive. Also, the compound was called inactive in assay [8]. The AC50 was 0.429 µM (active) in [4] and 0.737 µM (active) in [7].

Turning to `CC(C)(C)c1csc(-c2cc3cc(OCc4ccccc4CC(=O)O)ccc3o2)n1`, the concentration at half-maximal activity (AC50) is 81.3 µM (active) in [1]; 79 µM (active) in [4]; 42.6 µM (active) in assay [5]; 15.8 µM (active) in [6]; 93.8 µM (active) in assay [7]; 15.8 µM (active) in assay [8]. Further, the outcome in [2], in assay [3] and in assay [9] was inactive.

On to `NC(=O)c1nc(-c2cccc(-c3cc(F)ccc3OCC(F)(F)C(F)(F)F)c2)n[nH]1`, for which the outcome in assay [1], in [10], in assay [2], in assay [4] and in assay [6] was inactive. Further, the AC50 in assay [3] was 50 µM (active); in assay [7], 89.8 µM (active); in [8] it was 15.8 µM (active).

Take `CCCCCCCCCCCO`: the result in assay [1], in [2], in assay [3], in assay [4], in assay [5] and in [6] was inactive. The outcome in [7] and in assay [8] was inactive.

As to `CCCCCCCCN(C)CCCCCCCC`, the compound was called inactive in [1], in [10], in assay [2], in assay [3], in assay [4] and in assay [5]. The compound was classed as inactive in [9], in assay [6], in assay [7] and in [8].

For `Oc1ccc2ccccc2c1`, the result in assay [1], in assay [2], in assay [3], in [4], in assay [5] and in assay [9] was inactive. For the same compound, the compound was classed as inactive in [6], in assay [7] and in assay [8]. In addition, in assay [10], the concentration at half-maximal activity (AC50) is 82.4 µM (active).

Consider `CC/C(=C(/CC)c1ccc(O)cc1)c1ccc(O)cc1`, for which the AC50 is 74.8 µM (active) in assay [1]; 76.9 µM (active) in [3]; 82.2 µM (active) in assay [4]; 68.8 µM (active) in [5]; 78 µM (active) in assay [7]; 50 µM (active) in [8]. Besides, the compound was classed as inactive in assay [2], in assay [9] and in assay [6].

Consider `Cc1c2ccccc2c(C)c2c1ccc1ccccc12`, for which the AC50 was 75 µM (active) in [1]; 61.9 µM (active) in [2]; 13 µM (active) in assay [3]; 30.6 µM (active) in assay [6]; 12.8 µM (active) in assay [8]. Also, the compound was classed as inactive in assay [10], in [4] and in [7].

In the case of `CCCCCCCCOC(=O)c1cc(O)c(O)c(O)c1`, the compound was called inactive in assay [1], in assay [2], in assay [3], in [4], in assay [5] and in assay [9]. Also, the outcome in assay [6], in [7] and in assay [8] was inactive.

Regarding `O=C1CCC(C2CCCCC2)CC1`, the call in assay [1], in assay [2], in assay [3], in assay [4], in [5] and in [9] was inactive. The result in assay [6], in [7] and in assay [8] was inactive.

Turning to `CCCCCCCCCC(=O)O`, the compound was called inactive in assay [1], in assay [2], in assay [3], in [4], in assay [5] and in assay [9]. Besides, the outcome in assay [6], in [7] and in assay [8] was inactive.

For the compound `CC1=CC(=O)/C(=C(/C)O)C(=O)O1`, the compound was classed as inactive in assay [1], in assay [2], in assay [3], in assay [4], in assay [5] and in assay [9]. Further, the compound was called inactive in assay [6], in assay [7] and in [8].

For the compound `O=C=NCCCCCCN=C=O`, the call in [1], in assay [2], in [3], in assay [4], in assay [5] and in assay [9] was inactive. The compound was classed as inactive in assay [6], in assay [7] and in assay [8].

In the case of `CN(C[C@@H](CC[N+]12CCC(C3CCCCC3)(CC1)CC2)c1ccc(Cl)c(Cl)c1)C(=O)c1cc(C(F)(F)F)cc(C(F)(F)F)c1`, the AC50 in assay [1] was 35.9 µM (active); in assay [2], 0.171 µM (active); in assay [3], 30.6 µM (active); in assay [4], 74.2 µM (active); in assay [6], 14.5 µM (active); in assay [7], 63.3 µM (active). Besides, the compound was called inactive in assay [5] and in assay [8].

`O=C1O[C@H]([C@@H](O)CO)C(O)=C1O`: the call in [1], in assay [2], in assay [3], in assay [4], in assay [5] and in [6] was inactive. Also, the compound was classed as inactive in [7] and in assay [8].
